Data reported in PubChem BioAssay (EPA / NIEHS).
Active and inactive are the calls of the source. Rule for the calls: active = hit-call score of the fitted dose curve at least 0.9, where 1 is the maximum; inactive = score below 0.9.

Target: Myc proto-oncogene protein (Homo sapiens) (UniProt P01106)
Assay: ATG_Myc_CIS: Attagene CIS-FACTORIAL HepG2 Assay for human Myelocytomatosis (Myc) Proto-Oncogene Transcription Factor (AID 2282990)
Details: HepG2, Attagene cis-reporter transcription factor activity; actives raise or lower the signal
Procedure: ATG_CIS is a cell-based, multiplexed-readout assay that uses HepG2, a human liver cell line, with measurements taken at 24 hours after chemical dosing in a 24-well plate.ATG_Myc_CIS is one of 52 assay component(s) measured or calculated from the ATG_CIS assay. It is designed to make measurements of mRNA induction, a form of inducible reporter, as detected with fluorescence intensity signals by Reverse transcription polymerase chain reaction (RT-PCR) and Capillary electrophoresis technology.Data from the assay component ATG_Myc_CIS was analyzed into 1 assay endpoint. This assay endpoint, ATG_Myc_CIS, was analyzed with bidirectional fitting relative to DMSO as the negative control and baseline of activity. Using a type of inducible reporter, measures of mRNA for gain or loss-of-signal activity can be used to understand the reporter gene at the transcription factor-level as they relate to the gene MYC. Furthermore, this assay endpoint can be referred to as a primary readout, because this assay has produced multiple assay endpoints where this one serves a reporter gene function. To generalize the intended target to other relatable targets, this assay endpoint is annotated to the dna binding intended target family, where the subfamily is basic helix-loop-helix leucine zipper.
Human liver HepG2 cells are transiently transfected with multiple reporter transcription units (MRTUs) in 6-well plates using FuGene 6 reagent (Roche; 3 ml FuGene/1 mg DNA). The MRTU constructs are regulated by a cis-regulating element (promoter). […] A major difference between the CIS and TRANS system is that in CIS activities of endogenous TFs are measured, whereas the TRANS assay evaluates changes in activities of exogenous, chimeric NR-Gal4 proteins. […] At the end of 24 hour incubation, total RNA was isolated using TriZol reagent (Invitrogen). The isolated RNA is then reverse-transcribed using oligo(dT) primer and Mo-MLV reverse transcriptase (Invitrogen) with DNAse I (Ambion) treatment for 30 min. The one-tenth of the produced cDNA was amplified by PCR using Taq DNA polymerase (Invitrogen) and two reporter sequence-specific primers. The PCR products were fluorescently labeled by primer extension with 6-arboxyfluorescein (6-FAM) 5'-labeled reporter sequence-specific primer (2 min at 95 C, 20 s at 68 C and 10 min at 72 C) and these products were digested with 5U of HpaI (New England Biolabs) for 2h at 37 C. The fragments were purified using Qiaquick PCR columns (Qiagen), analyzed on an ABI 3130xL genetic analyzer (Applied Biosystems) with peak positions identified by using a set of X-rhodamine (ROX)-labeled MapMarker1000 molecular weight standards (BioVentures). The raw capillary electrophoresis data was processed using Attagraph software (Attagene).

Chain of Myc proto-oncogene protein (Homo sapiens) (P01106 whole entry, looked up): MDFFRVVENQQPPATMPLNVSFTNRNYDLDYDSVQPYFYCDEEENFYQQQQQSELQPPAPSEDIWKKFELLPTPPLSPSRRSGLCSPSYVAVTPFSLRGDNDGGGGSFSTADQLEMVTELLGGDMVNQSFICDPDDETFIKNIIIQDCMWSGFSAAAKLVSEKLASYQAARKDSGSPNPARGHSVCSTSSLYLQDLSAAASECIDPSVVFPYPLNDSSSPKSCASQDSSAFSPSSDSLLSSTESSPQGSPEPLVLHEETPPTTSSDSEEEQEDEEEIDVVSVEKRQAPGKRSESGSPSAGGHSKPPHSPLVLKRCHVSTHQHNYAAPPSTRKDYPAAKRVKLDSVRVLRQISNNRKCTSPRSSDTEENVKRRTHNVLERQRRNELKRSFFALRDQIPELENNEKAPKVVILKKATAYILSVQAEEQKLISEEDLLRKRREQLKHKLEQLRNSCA

Structure (SMILES) | outcome | AC50
Cc1cccc(C(C)(C)C)c1O | inactive | –
COCC(=O)O | inactive | –
CC(=O)OC1CCCCC1C(C)(C)C (stereo not given) | inactive | –
[Cl][Sc]([Cl])[Cl] | inactive | –
CCc1cccc(C)c1N(C(=O)CS(=O)(=O)O)C(C)COC (stereo not given) | inactive | –
O=C(O)C1CCC(C(=O)O)CC1 (stereo not given) | inactive | –
Nc1ccc(C(=O)O)cc1 | inactive | –
C=CC(C)(O)CC/C=C(\C)CC (stereo not given) | inactive | –
CCC(=O)C1CC(C(C)C)CC=C1C (stereo not given) | inactive | –
CCN(CC)c1cccc(C)c1 | inactive | –
C=CC(=O)OCCCCCCCC(C)C | inactive | –
Cn1cccc1 | inactive | –
CCC[Si](OC)(OC)OC | inactive | –
c1ccc2c(c1)[nH]c1ccccc12 | inactive | –
Cc1ccc(C)c(OCCCC(C)(C)C(=O)O)c1 | inactive | –
C=C(C)C1CC=C(C)CC1 (stereo not given) | inactive | –
Cc1noc(NS(=O)(=O)c2ccc(N)cc2)c1C | inactive | –
COc1ccc(-c2coc3cc(O)cc(O)c3c2=O)cc1 | inactive | –
C=CC(=O)NCOCCCC | inactive | –
CCCCCCCC(=O)OCC | inactive | –

Structure (SMILES) | outcome | AC50
CC(=O)c1ccc(S(=O)(=O)NC(=O)NC2CCCCC2)cc1 | inactive | –
Nc1nc(N)nc(-c2ccccc2)n1 | inactive | –
NC(=O)Nc1ccccc1 | inactive | –
CC(C)CCOCc1ccccc1 | inactive | –
CC=C(C)C=CC=C(C)C | inactive | –
C[N+](C)(C)CCCNS(=O)(=O)C(F)(F)C(F)(F)C(F)(F)C(F)(F)C(F)(F)C(F)(F)C(F)(F)C(F)(F)F | inactive | –
O=C(O)c1cc(O)c2ccccc2c1O | – | 43.6 µM (active)
C=CC(=O)NC(C)(C)C | inactive | –
C=Cc1ccc(OC(C)=O)cc1 | inactive | –
Nc1ncnc2nc[nH]c12 | inactive | –
C=C(C)OC(C)=O | inactive | –
CCCCCCCCCCCC(=O)N(C)CC(=O)O | inactive | –
CC(C)CO | inactive | –
O=C1c2ccccc2C(=O)c2cc(S(=O)(=O)O)ccc21 | inactive | –
N#Cc1ccc(C(c2ccc(C#N)cc2)n2cncn2)cc1 | inactive | –
CCCCCCCCCCCCCCCCCCOS(=O)(=O)O | inactive | –
C=CC(C)(CCC=C(C)C)OC(=O)C=Cc1ccccc1 (stereo not given) | inactive | –
CCOC(=O)/C=C\C(=O)OCC | inactive | –
CCC(C)C(=O)OCCc1ccccc1 (stereo not given) | inactive | –
CC=CC(=O)OCC(C)C | inactive | –
